Hit rate of the full screen: of about 400,000 compounds, about 13,000 (3.2%) were called active. Inconclusive results (about 18%) are left out. Calls follow the shape of the dose curve; as a rule, active = well fitted cell-killing curve with a large enough effect; inconclusive = small, poorly fitted or top-dose-only effect, or effect the other way; inactive = flat fitted curve, though single readings scatter. For the sample, actives were picked, then their nearest neighbours and some compounds at random.
Experiment: qHTS assay for MDR1-selective chemotherapeutics: Primary screen using the drug-selected MDR subline cells KB-V1; also: nearly all actives have a fitted effect of over 60% in size
Settings: KB-V1 MDR cells viability, CellTiter-Glo, 72 h; series mostly up to 46.1 µM; activity change, negative = cytotoxicity: at the top concentration
Summary of the method: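 KB-V1 cells (P-gp-expressing MDR subline of KB-3-1) in phenol-red-free DMEM with 10% FBS were exposed to library compounds over a concentration series for 72 h at 37 degrees C. Viability read by CellTiter-Glo luminescence; concentration-effect curves fitted after normalization.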
% is scaled to controls: 0 for no effect and ±100 for the full control effect; potency is read from the fitted curve at half-maximal effect.

Row | Structure (SMILES) | activity change, negative = cytotoxicity | Potency
1 | O=C(NC1CCCCC1)c1cc(C2CC2)on1 | 9.07% (inactive) | 
2 | FC(F)(F)c1cccc(NC(=S)Nc2cccc(Cl)c2)c1 | -18.3% (inactive) | 
3 | COc1ccc(CNC(=O)c2c(C)cc(=O)oc2C)cc1OC | 13.8% (inactive) | 
4 | O=C(Nc1nnc(-c2ccc(Cl)cc2)o1)c1ccccc1Br |  | 6.51 µM (active)
5 | COc1ccc(C(=O)/C=C/c2ccc(OC3CSC3)cc2)cc1 | -14.1% (inactive) | 
6 | COc1ccc(OC)c(Cc2cnc3nc(N)nc(N)c3c2C)c1 |  | 10.3 µM (active)
7 | CCOc1ccc(CNCc2c(C(=O)O)c(C)n(Cc3cccc(OC)c3)c2C)cc1OC | 0% (inactive) | 
8 | O=C(NCCc1ccc(Cl)cc1)c1cccc(N2CCCC2=O)c1 | -5.68% (inactive) | 
9 | CCCc1ccc(OCC(=O)NNC(=S)NC(=O)c2ccco2)cc1 | -7.59% (inactive) | 
10 | COc1ccc(S(=O)(=O)NC(=O)C2(C)CCN2C(=O)COc2ccc(Cl)cc2)cc1 (stereo unspecified) | 4.3% (inactive) | 
11 | Cc1c(CN2CCC(C)CC2)c(=O)n(-c2ccccc2)n1C | -7.43% (inactive) | 
12 | O=C(Nc1ccc(C(=O)O)cc1)/C(=C\c1ccccc1)NC(=O)c1ccc(Br)cc1 | 2.86% (inactive) | 
13 | N#Cc1ccc(OCC(=O)Nc2nc(-c3ccccn3)cs2)cc1 | -0.182% (inactive) | 
14 | COC(=O)C[C@H]1C=C[C@H](NC(=O)c2ccc(F)cc2)[C@@H](CO)O1 | -15% (inactive) | 
15 | Cc1nc(-c2ccc(F)cc2)c(CC(=O)Nc2cccc(S(=O)(=O)N3CCOCC3)c2)s1 | -8.88% (inactive) | 
16 | O=C(CCC(=O)N1CCN(S(=O)(=O)c2ccccc2)CC1)NC1CCCc2ccccc21 (stereo unspecified) | -9.17% (inactive) | 
17 | Cc1ccc(C)c2[nH]c(=O)c(CN(Cc3cccnc3)C(=S)NCc3ccco3)cc12 | -4.35% (inactive) | 
18 | Cc1cccc(NC(=O)CSc2nc3c(oc4ccccc43)c(=O)n2-c2ccc(F)cc2)c1 | 2.03% (inactive) | 
19 | COc1ccc(CC(=O)NC(C)c2ccc(Cl)c(Cl)c2)cc1S(=O)(=O)N1CCOCC1 (stereo unspecified) |  | 23.1 µM (active)
20 | CCS(=O)(=O)N1CCc2cc(C(=O)NCc3ccc(OC)cc3)ccc21 | 3.83% (inactive) | 
21 | Cc1ccc(C)c(N2CCN(C(=O)CCCCn3c(=O)[nH]c4ccccc4c3=O)CC2)c1 |  | 6.51 µM (active)
22 | COc1cc(S(=O)(=O)N2CCN=C2c2ccccc2)ccc1Cl |  | 16.4 µM (active)

Row | Structure (SMILES) | activity change, negative = cytotoxicity | Potency
23 | C/C(CC(=O)NCc1ccc(Cl)cc1)=N\NC(=O)COc1ccc(C)cc1Br |  | 8.2 µM (active)
24 | CC1(C)C=Cc2c(ccc(C(=O)/C=C/c3ccccc3)c2O)O1 | 0% (inactive) | 
25 | COC(=O)c1sccc1NC(=O)c1csc2c1CCCC2 |  | 14.6 µM (active)
26 | COc1cccc(CC(=O)N2CCCC(CCC(=O)N3CCN(c4ccccn4)CC3)C2)c1 (stereo unspecified) | -10.8% (inactive) | 
27 | COc1ccc(-c2nc(CCNC(=O)c3ccc(Br)o3)cs2)cc1 | 0% (inactive) | 
28 | CC(=O)Nc1ccc(C=Cc2ccc([N+](=O)[O-])cc2)cc1 | 8.12% (inactive) | 
29 | CC(=O)OC[C@@H]1CN(Cc2ccccc2)C[C@H](n2cnc3c(NCc4ccco4)ncnc32)O1 | 1.69% (inactive) | 
30 | CCN(CC)c1ccc(/C=C/c2c(C)cnc3ccc(C)cc23)cc1 | -20.4% (inactive) | 
31 | Cc1cccc(-c2cnc(C(O)c3cc(C)cc(C)c3)[nH]2)c1 (stereo unspecified) | -1.95% (inactive) | 
32 | Cc1ccc(N2C(=O)S/C(=C/c3cn(C)c4ccccc34)C2=O)cc1 | 2.62% (inactive) | 
33 | O=C(CS(=O)(=O)c1cccc2nsnc12)N1CCN(c2cccc(Cl)c2)CC1 | 0% (inactive) | 
34 | O=C(NNC1=NCCC1)c1cccc(S(=O)(=O)N2CCCCC2)c1 | 0.111% (inactive) | 
35 | CN(C)c1ccc(/C=C/c2sc3ccccc3[n+]2C)cc1 | 13.9% (inactive) | 
36 | Cc1nn(Cc2ccc(Cl)cc2)c(Cl)c1/C=N/NC(=O)CNc1ccccc1F |  | 3.26 µM (active)
37 | CN1OC[C@@H]2CN(C(=O)C(C)(C)C)[C@H](c3ccc(-n4ccnc4)cc3)C[C@@H]21 | 0% (inactive) | 
38 | CC1(C(=O)Nc2cccc3c2CCCC3)CCN1C(=O)CCc1ccc(Cl)cc1Cl (stereo unspecified) | -8.74% (inactive) | 
39 | CCC(C(=O)Nc1cc(OC)ccc1OC)n1c(=O)c(C(F)(F)F)nc2ccccc21 (stereo unspecified) | -3.27% (inactive) | 
40 | Cc1ccc2nc(-c3ccccc3)c(CC3CCCCC3)n2c1 | 8.28% (inactive) | 
41 | O=C1OCCOC2CCCc3oc(-c4ccccc4)c1c32 (stereo unspecified) | 29.6% (inactive) | 
42 | COc1ccc(CCNC(=O)Nc2ccc3c(c2)c(=O)n(C)n3C)cc1OC | 2.68% (inactive) | 
43 | COc1ccc(C(=O)NCC2CCCO2)cc1S(=O)(=O)NCc1ccc(Cl)cc1 (stereo unspecified) | -13.3% (inactive) | 
44 | COc1cccc(OCC(=O)NCCS(=O)(=O)N2CCN(c3ccccc3)CC2)c1 | -0.223% (inactive) | 

Row | Structure (SMILES) | activity change, negative = cytotoxicity | Potency
45 | COc1ccccc1Cc1c(-c2ccc(Cl)cc2)nc2ccc(Cl)cn12 | -5.46% (inactive) | 
46 | Cc1ccc(-n2c(C)cc(/C=N/Nc3ccc([N+](=O)[O-])cn3)c2C)c(C)c1 | -22.1% (inactive) | 
47 | Cc1ccnc(N2CCC(C(=O)NC3CCCCCC3)CC2)n1 |  | 16.4 µM (active)
48 | CCS(=O)(=O)c1ccc2oc(SCC(=O)N3c4ccccc4CC3C)nc2c1 (stereo unspecified) |  | 5.17 µM (active)
49 | CC1(C(=O)O)CCCN(C(=O)/C=C/c2ccccc2)C1 (stereo unspecified) | 3.16% (inactive) | 
50 | CCC(=O)N1CCc2cc(Br)cc(S(=O)(=O)CCC(=O)NCCc3ccc(OC)c(OC)c3)c21 | 0% (inactive) | 
51 | CCOc1cc(/C=N/NC(=O)c2ccncc2)cc(Br)c1O | 23.2% (inactive) | 
52 | Cc1ccc(S(=O)(=O)N[C@H]2CCC[C@@H]2O)cc1 | 2.83% (inactive) | 
53 | Cc1ccc(C)c2[nH]c(=O)c(CCNC(=O)c3cccs3)cc12 | -0.813% (inactive) | 
54 | CC(=O)c1sc(N2C(=O)c3oc4ccccc4c(=O)c3C2c2ccc(C)cc2)nc1C (stereo unspecified) | 25% (inactive) | 
55 | COc1ccc(C(=O)NNC(=S)NC(=O)c2ccccc2[N+](=O)[O-])cc1 | 0% (inactive) | 
56 | Cc1nc(Nc2ccc(S(=O)(=O)N3CCCC3)cc2)c2nnn(Cc3ccccc3)c2n1 | -20.1% (inactive) | 
57 | Cc1ccc(Cn2c(=O)n(CCCC(=O)NCc3ccccc3Cl)c(=O)c3ccccc32)cc1 | -1% (inactive) | 
58 | Cc1ccc(Cn2c(=O)n(Cc3nc(-c4ccccc4)no3)c(=O)c3cc4c(cc32)OCO4)cc1 | 1.08% (inactive) | 
59 | COc1cc(Cl)c(C)cc1NC(=O)CSc1nnc(-c2ccco2)n1CC(C)C |  | 4.11 µM (active)
60 | Cc1cccc(Nc2nc(C)nc(N)c2S(=O)(=O)c2ccccc2)c1 | -14.7% (inactive) | 
61 | N#Cc1cccc(Nc2c3c(nc4ccccc24)CCCC3)c1 | 0% (inactive) | 
62 | Cc1ccc(S(=O)(=O)N2CCN(c3ncnc4ccccc34)CC2)cc1 | 0% (inactive) | 
63 | COc1ccccc1N1CC(O)=C(c2nc3ccccc3s2)C1=N |  | 10.3 µM (active)
64 | Cc1ccc(S(=O)(=O)N2CCOCC2)cc1C(=O)NC(=S)N(Cc1ccccc1)C(C)C |  | 11.6 µM (active)
65 | COCCCn1cc(CN2CC(N(C)C)CS2(=O)=O)nn1 (stereo unspecified) | -8.55% (inactive) | 
66 | CN1CCN(c2ccncc2S(=O)(=O)N2CCCC2)CC1 | 2.89% (inactive) | 

From PubChem BioAssay AID1347076 (National Center for Advancing Translational Sciences (NCATS), 2019)
